The supplement of paper PMC6609913
Where a name gives a salt, the structure may show the parent alone. ± gives the standard deviation of the averaged measurements. Over roughly 1,300 compounds, “normalised cell viability” has its median near 1; the lowest 2% begin near 0.14. What follows is part of a selection rich in the lowest values, with near analogues and random picks from the rest.

System: V-C8 (BRCA2-deficient hamster cells)
Assay: normalised cell viability (fraction of plate median); higher = more viable cells (less toxic)
Details: 5 µM
Method in brief: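 BRCA2-deficient hamster V-C8 cells and BRCA2-restored V-C8 cells were plated in 96-well plates, and library drugs were added 24 h later at 5 μM in 100 μl medium. Exposure lasted 3 days in screen 1 and 6 days in screen 2, next to solvent-only wells. Viability was then read by resazurin assay, median-plate normalised and averaged across triplicate wells.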

| Compound | normalised cell viability (treatment time: 3 days) | normalised cell viability (treatment time: 6 days) |
| --- | --- | --- |
| C1CCC(C(CC2CCCCN2)C2CCCCC2)CC1 (stereo not given) [Perhexiline maleate] | 0.126 ± 0.011 | 0.109 ± 0.0083 |
| CSc1ccc2c(c1)N(CCC1CCCCN1C)c1ccccc1S2 (stereo not drawn) [Thioridazine hydrochloride] | 0.121 ± 0.0035 | 0.0951 ± 0.0067 |
| O=C1NCCN1CCN1CCC(c2cn(-c3ccc(F)cc3)c3ccc(Cl)cc23)CC1 [Sertindole] | 0.385 ± 0.019 | 0.591 ± 0.069 |
| CC(=O)O[C@H]1C(=O)[C@@]2(C)[C@H]([C@H](OC(=O)c3ccccc3)[C@]3(O)C[C@H](OC(=O)[C@H](O)[C@@H](NC(=O)c4ccccc4)c4ccccc4)C(C)=C1C3(C)C)[C@]1(OC(C)=O)CO[C@@H]1C[C@@H]2O [Paclitaxel] | 0.193 ± 0.01 | 0.199 ± 0.0046 |
| CN(C)CCOc1ccc(/C(=C(/CCCl)c2ccccc2)c2ccccc2)cc1 [Toremifene] | 0.716 ± 0.067 | 0.875 ± 0.052 |
| Cc1ncc(C[n+]2csc(CCO)c2C)c(N)n1 [Thiamine hydrochloride] | 1.05 ± 0.029 | 1.05 ± 0.016 |
| CC(C)c1ccc2oc3nc(N)c(C(=O)O)cc3c(=O)c2c1 [Amlexanox] | 0.933 ± 0.034 | 1.03 ± 0.089 |
| CC(=O)[C@@]12O[C@](C)(c3ccccc3)O[C@@H]1C[C@H]1[C@@H]3CCC4=CC(=O)CC[C@]4(C)[C@H]3CC[C@@]12C [Algestone acetophenide] | 0.915 ± 0.05 | 0.945 ± 0.094 |
| OCCN1CCN(CC/C=C2/c3ccccc3Sc3ccc(Cl)cc32)CC1 [Zuclopenthixol hydrochloride] | 0.605 ± 0.014 | 0.61 ± 0.032 |
| CN(C)CCn1nnnc1SCC1=C(C(=O)O)N2C(=O)[C@@H](NC(=O)Cc3csc(N)n3)[C@H]2SC1 [Cefotiam hydrochloride] | 0.996 ± 0.028 | 1.12 ± 0.093 |
| Nc1nc(=S)c2ncn([C@@H]3O[C@H](CO)[C@@H](O)[C@H]3O)c2[nH]1 [Thioguanosine] | 0.307 ± 0.013 | 0.28 ± 0.017 |
| CC[N+](CC)(CC(=O)Nc1c(C)cccc1C)Cc1ccccc1 [Denatonium benzoate] | 1.01 ± 0.031 | 1.07 ± 0.019 |
| CC(CN(C)C)C(C)(O)Cc1ccc(Cl)cc1 (stereo not drawn) [Clobutinol hydrochloride] | 1.05 ± 0.13 | 1.11 ± 0.064 |
| O=C1c2cccc(O)c2C(=O)c2c(O)cccc21 [1,8-Dihydroxyanthraquinone] | 0.838 ± 0.065 | 0.78 ± 0.021 |
| Cc1cn([C@H]2C=C[C@@H](CO)O2)c(=O)[nH]c1=O [Stavudine] | 1.05 ± 0.077 | 1.23 ± 0.35 |
| CC=CC(=O)N(CC)c1ccccc1C [Crotamiton] | 0.866 ± 0.12 | 0.929 ± 0.025 |
| C[C@@H]1NC(=O)NC1=O [Methylhydantoin-5-(L)] | 1 ± 0.089 | 1.07 ± 0.013 |
| COc1c(O[C@@H]2O[C@H](CO)[C@@H](O)[C@H](O)[C@H]2O)cc2c(c1OC)-c1ccc(SC)c(=O)cc1[C@@H](NC(C)=O)CC2 [Thiocolchicoside] | 1.22 ± 0.36 | 0.97 ± 0.017 |

| Compound | normalised cell viability (treatment time: 3 days) | normalised cell viability (treatment time: 6 days) |
| --- | --- | --- |
| CN(C)[C@@H]1C(O)=C(C(N)=O)C(=O)[C@@]2(O)C(O)=C3C(=O)c4c(O)cccc4[C@@](C)(O)[C@H]3[C@H](O)[C@@H]12 [Oxytetracycline dihydrate] | 0.991 ± 0.015 | 0.945 ± 0.05 |
| CNCCC=C1c2ccccc2C=Cc2ccccc21 [Norcyclobenzaprine] | 0.959 ± 0.045 | 0.835 ± 0.035 |
| CCCNC(C)(C)COC(=O)c1ccccc1 [Meprylcaine hydrochloride] | 1 ± 0.042 | 1.25 ± 0.47 |
| Clc1ccc(C(Cn2ccnc2)OCc2ccsc2Cl)c(Cl)c1 (stereo not given) [Tioconazole] | 0.97 ± 0.046 | 0.966 ± 0.059 |
| Clc1ccccc1CN1CCc2sccc2C1 [Ticlopidine hydrochloride] | 1.1 ± 0.032 | 1.08 ± 0.064 |
| O=C1c2c(O)cccc2Cc2cccc(O)c21 [Anthralin] | 1.03 ± 0.019 | 1.003 ± 0.0083 |
| CN1CCN(C2=Nc3ccccc3Oc3ccc(Cl)cc32)CC1 [Loxapine succinate] | 1.17 ± 0.063 | 1.15 ± 0.03 |
| CCC(Cc1c(I)cc(I)c(N)c1I)C(=O)O (stereo not drawn) [Iopanoic acid] | 0.999 ± 0.036 | 1.07 ± 0.033 |
| Cc1ccccc1N1C(=O)c2cc(S(N)(=O)=O)c(Cl)cc2NC1C (stereo not drawn) [Metolazone] | 1.11 ± 0.073 | 1.06 ± 0.07 |
| COC(=O)C1=C(C)NC(C)=C(C(=O)OCC(C)C)C1c1ccccc1[N+](=O)[O-] (stereo not drawn) [Nisoldipine] | 0.889 ± 0.059 | 0.894 ± 0.019 |
| CC(NCCC(c1ccccc1)c1ccccc1)c1ccccc1 (stereo not drawn) [Fendiline hydrochloride] | 0.197 ± 0.018 | 0.496 ± 0.16 |
| CC1(C)[C@@H](OC(=O)CCC(=O)O)CC[C@]2(C)[C@H]3C(=O)C=C4[C@@H]5C[C@@](C)(C(=O)O)CC[C@]5(C)CC[C@@]4(C)[C@]3(C)CC[C@@H]12 [Carbenoxolone disodium salt] | 1 ± 0.041 | 1.15 ± 0.26 |
| CC(C)/N=c1\cc2n(-c3ccc(Cl)cc3)c3ccccc3nc-2cc1Nc1ccc(Cl)cc1 [Clofazimine] | 0.148 ± 0.0016 | 0.133 ± 0.017 |
| CC1=Nc2ccc(Cl)cc2S(=O)(=O)N1 [Diazoxide] | 0.95 ± 0.024 | 1.01 ± 0.054 |
| Cc1cc2cc3c(C)cc(=O)oc3c(C)c2o1 [Trioxsalen] | 1.04 ± 0.047 | 1.07 ± 0.027 |
| CCN(CC)CCOc1ccc(C(=C(Cl)c2ccccc2)c2ccccc2)cc1 [Clomiphene citrate (Z,E)] | 0.142 ± 0.002 | 0.118 ± 0.011 |
| CC(C)OC(=O)CCC/C=C\C[C@@H]1[C@@H](CC[C@@H](O)CCc2ccccc2)[C@H](O)C[C@@H]1O [Latanoprost] | 1.13 ± 0.11 | 1.05 ± 0.041 |
